This is part of a sample that, as a whole, favours compounds with a hit. Of some 83,000 tested, about 20% had one in any assay.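 96-well plates, one dose, 48 hours. Percent growth reported; active if below 10.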 Calls of active or inactive are those of the source.
The compounds below were run on SF-539 CNS (assay: NCI-60 one-dose screen, 48 h (100 = growth as untreated, 0 = no growth, -100 = all killed)). Settings: 10 µM unless noted.

**Q.** With `O=C(CSc1nccc(=O)[nH]1)Nc1ccc(-c2nc3ccccc3[nH]2)cc1` as the compound, how does the growth read?
**A.** The growth was 98.9% (inactive).

**Q.** How did the growth turn out when `N[C@@H](Cc1cn(-c2ccnc3ccccc23)nn1)C(=O)O` was run?
**A.** Its growth is 93% (inactive).

**Q.** How did the growth turn out when `CCOC(=O)c1c(Nc2ccccc2)nn2c(N)c(C#N)c(-c3ccc(F)cc3)nc12` was run?
**A.** The growth was 88.1% (inactive).

**Q.** `O=C(N/N=C/c1ccc([N+](=O)[O-])o1)c1[nH]c2ccc(Br)cc2c1-c1ccccc1` was tested. Which growth did it give?
**A.** The growth was 4.34% (active).

**Q.** With `CN(C)CCCNc1c2ccc(Cl)cc2nc2c1oc1ccc(Cl)cc12` as the compound, how does the growth read?
**A.** The growth was -85.8% (active).

**Q.** How did the growth turn out when `Cc1c(NC(=O)CSc2nc3sc4c(c3c(=O)n2-c2ccc(Cl)cc2)CCCC4)c(=O)n(-c2ccccc2)n1C` was run?
**A.** Its growth is 89.5% (inactive).

**Q.** `CC(C)(C)Nc1nc2c(OCCc3ccccc3)cccn2c1-c1ccc(Cl)cc1` was tested. Which growth did it give?
**A.** Its growth is 21.7% (inactive).

**Q.** With `CN(C)CCCNc1c2ccc(Cl)cc2nc2c1oc1ccccc12` as the compound, how does the growth read?
**A.** The growth was -68.7% (active).

**Q.** Which growth does the source give for `COc1ccccc1C(=O)CSc1nc(Nc2ccc(S(N)(=O)=O)cc2)c2ccccc2n1` here?
**A.** The growth was 81.2% (inactive).

**Q.** With `COc1ccccc1/C=C/C=N/NC1=NC2C(S1)N(C)C(=O)N2C` (stereo not drawn) as the compound, how does the growth read?
**A.** Its growth is 5.56% (active).

**Q.** `COc1cccc(N2CCN(c3ncnc4c3[nH]c3ccc(F)cc34)C[C@@H]2C)c1` was tested. Which growth did it give?
**A.** The growth was -32.2% (active).

**Q.** How did the growth turn out when `O=C(CSc1nnc(-c2ccc3nc(-c4ccc(Cl)cc4)[nH]c3c2)o1)Nc1ccc(C(=O)/C=C/c2ccc(Cl)cc2)cc1` was run?
**A.** Its growth is 84.3% (inactive).

**Q.** For `Cc1nc2cnc(N)c(C#Cc3cncc(C(=O)Nc4ccc(Cl)c(C(F)(F)F)c4)c3)c2nc1C`, which growth is on record?
**A.** The growth was -12.9% (active).

**Q.** How did the growth turn out when `Cc1ccc(C(=O)Nc2cccc(C(F)(F)F)c2)cc1Nc1nc(-c2cnccn2)nc2c1cnn2C` was run?
**A.** The growth was 60.6% (inactive).

**Q.** `CC(=O)Oc1ccccc1C(=O)Nc1cc(C(C)C)ccc1C` was tested. Which growth did it give?
**A.** The growth was 15.6% (inactive).

**Q.** `COc1ccc(/C=N/NC(=O)c2[nH]c3ccc(Br)cc3c2-c2ccccc2)s1` was tested. Which growth did it give?
**A.** Its growth is 1.16% (active).

**Q.** With `O=C(CN1C(=O)/C(=C/c2ccccc2)SC1=S)N1CCOCC1` as the compound, how does the growth read?
**A.** Its growth is 95.8% (inactive).

**Q.** `COc1ccc(-c2nc3ccc(-c4nnc(SCC(=O)Nc5ccc(C(=O)/C=C/c6ccc(Cl)cc6)cc5)o4)cc3[nH]2)cc1OC` was tested. Which growth did it give?
**A.** Its growth is 83.8% (inactive).

**Q.** Which growth does the source give for `CN1C(=S)N(C)C2C1NN=C1SC(c3ccccc3)=CC(=O)N12` (stereo not drawn) here?
**A.** The growth was 90.8% (inactive).

**Q.** For `CN(C)c1ccc(/C=C2\Cc3c(F)ccc(Br)c3C2=O)cc1`, which growth is on record?
**A.** Its growth is 97.5% (inactive).

**Q.** For `CN(C)S(=O)(=O)c1oc(-c2ccccc2)nc1C#N`, which growth is on record?
**A.** The growth was 84.4% (inactive).

**Q.** How did the growth turn out when `CC(C)(C)OC(=O)N1C(=O)c2c(c3c4ccccc4[nH]c3c3ccc4ccccc4c23)C1=O` was run?
**A.** The growth was 62.1% (inactive).

**Q.** With `Cc1[nH]nc2ncc(C#Cc3cncc(C(=O)Nc4ccc(CN5CCN(C)CC5)c(C(F)(F)F)c4)c3)cc12` as the compound, how does the growth read?
**A.** The growth was -3.8% (active).

**Q.** `C#Cc1nc(C2=C(C)C(=N\O)/C(=N/O)C2)cs1` was tested. Which growth did it give?
**A.** Its growth is 93.9% (inactive).

**Q.** Which growth does the source give for `O=c1[nH]c2ccccc2cc1CSc1ccccc1Nc1nccc(-c2ccc(C(F)(F)F)cc2)n1` here?
**A.** The growth was 45.5% (inactive).

**Q.** How did the growth turn out when `COC1CCN(Cc2ccc3c(NNC(=O)c4cnccn4)nc4cc(F)ccc4n23)C1` (stereo not drawn) was run?
**A.** The growth was 4.26% (active).

**Q.** Which growth does the source give for `O=C(CN1CCOCC1)NNc1ncnc2ccccc12` here?
**A.** The growth was 82.1% (inactive).

**Q.** With `Cn1c(SCC(=O)Nc2ccc(-c3nc4ccc([N+](=O)[O-])cc4[nH]3)cc2)nc2ccccc2c1=O` as the compound, how does the growth read?
**A.** The growth was 78.1% (inactive).

**Q.** Which growth does the source give for `O=C(CSc1nc2sc3c(c2c(=O)n1-c1ccc(Cl)cc1)CCCC3)N/N=C/c1ccc(F)cc1` here?
**A.** Its growth is 102% (inactive).

**Q.** Which growth does the source give for `O=c1/c(=C\c2ccc(-c3ccccc3)o2)sc2nc(-c3ccccc3)nn12` here?
**A.** The growth was 105% (inactive).

**Q.** Which growth does the source give for `COC(=O)C1CCCN(S(=O)(=O)/N=C2\NC(=O)NC2=C(Cl)Cl)C1` (stereo not drawn) here?
**A.** Its growth is 105% (inactive).

**Q.** How did the growth turn out when `Clc1ccc2c(NCCCN3CCOCC3)c3oc4ccc(Cl)cc4c3nc2c1` was run?
**A.** The growth was 41.7% (inactive).

**Q.** For `N#Cc1nc(-c2ccccc2)oc1N1CC[C@@H](CO)C1`, which growth is on record?
**A.** Its growth is 102% (inactive).

**Q.** How did the growth turn out when `O=C(c1ccc(O)cc1)C1[C@H](c2ccc(Cl)cc2)[C@@H](c2ccccc2)NC12C(=O)Nc1ccc(Cl)cc12` (stereo partly drawn) was run?
**A.** The growth was 66.4% (inactive).

**Q.** `COc1cccc(OC)c1-c1nnn(C)c1C(=S)N1CCN(c2ccc([N+](=O)[O-])cc2Cl)CC1` was tested. Which growth did it give?
**A.** The growth was 95.8% (inactive).

**Q.** `CCCC(=O)NC(c1cccc(N(C)C)c1)c1cc(C)c2cccnc2c1O` (stereo not drawn) was tested. Which growth did it give?
**A.** Its growth is 53.9% (inactive).

**Q.** With `CC(=O)Oc1ccccc1C(=O)Nc1ccc(C(=O)/C=C/c2ccncc2)cc1` as the compound, how does the growth read?
**A.** Its growth is 4.63% (active).

**Q.** `C#Cc1nc(C2=C(C)C(OC(=O)CCC(=O)O)CC2)cs1` (stereo not drawn) was tested. Which growth did it give?
**A.** The growth was 100% (inactive).

Reference: PubChem BioAssay (NCI)
